Laboratory results reported in the supplement of paper PMC13380429.

Tested on: Vero E6 infected with SARS-CoV-2
Assay: inhibition of SARS-CoV-2 cytopathic effect; higher = more antiviral protection, active = above 15
Settings: 48 h

Measured: inhibition of SARS-CoV-2 cytopathic effect

FC(F)(F)c1ccc(CNc2ccc(Cc3c[nH]c4ncccc34)cn2)cc1
inactive: 1 nM 3.02% | 8.33 nM 0.15% | 100 nM 0.15% | 833.33 nM -0.39% | 10000 nM -1.01%

CC(C)C[C@H](NC(=O)[C@@H](O)[C@H](N)Cc1ccccc1)C(=O)O [ubenimex]
inactive: 1 nM -0.51% | 8.33 nM -0.09% | 100 nM 2.6% | 833.33 nM 0.25% | 10000 nM 1.71%

Cc1ccc(S(=O)(=O)N2CCC[C@H]2c2ccc(F)cc2)cc1
inactive: 1 nM 0.31% | 8.33 nM -0.49% | 100 nM 0.49% | 833.33 nM 1.4% | 10000 nM 0.86%

CCO/N=C(\C(=O)N[C@@H]1C(=O)N2C(C(=O)[O-])=C(Sc3nc(-c4cc[n+](C)cc4)cs3)CS[C@H]12)c1nsc(NP(=O)(O)O)n1 [ceftaroline-fosamil]
inactive: 1 nM 3.38% | 8.33 nM 2.02% | 100 nM 4.54% | 833.33 nM 4.34% | 10000 nM 3.55%

C[C@@H](C(=O)O)c1ccc(-c2ccccc2)c(F)c1 (racemic) [flurbiprofen-(+/-)]
inactive: 1 nM 0.383% | 8.33 nM 0.72% | 100 nM 1.91% | 833.33 nM 1.32% | 10000 nM -0.637%

Cc1ccc(S(=O)(=O)NCl)cc1 [chloramine-T]
inactive: 1 nM 1.46% | 8.33 nM 3.35% | 100 nM 1.32% | 833.33 nM 0.02% | 10000 nM -5.13%

O=C1CS[C@@H](c2ccccc2Cl)c2cc(Cl)ccc2N1 (racemic)
inactive: 1 nM 1.66% | 8.33 nM -2.6% | 100 nM -1.47% | 833.33 nM 5.44% | 10000 nM 7.2%
